Results taken from paper PMC4336329 (PLoS ONE, 2015).
The campaign covered roughly 310,000 compounds. About 14,000 (4.5%) showed an effect of 50% or more. The effect is printed as a negative number. What follows is part of a selection rich in strong results, with near analogues and random picks from the rest.

Molecular target: human ether-à-go-go-related gene (hERG) potassium channel (human, UniProt Q12809)
Test: primary screen, population patch clamp on CHO cells stably expressing hERG; higher = less effect of the substance
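Further: peak tail current of the secondary pulse compared with the same well before compound.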

human ether-à-go-go-related gene (hERG) potassium channel, sequence (Q12809 whole entry, looked up): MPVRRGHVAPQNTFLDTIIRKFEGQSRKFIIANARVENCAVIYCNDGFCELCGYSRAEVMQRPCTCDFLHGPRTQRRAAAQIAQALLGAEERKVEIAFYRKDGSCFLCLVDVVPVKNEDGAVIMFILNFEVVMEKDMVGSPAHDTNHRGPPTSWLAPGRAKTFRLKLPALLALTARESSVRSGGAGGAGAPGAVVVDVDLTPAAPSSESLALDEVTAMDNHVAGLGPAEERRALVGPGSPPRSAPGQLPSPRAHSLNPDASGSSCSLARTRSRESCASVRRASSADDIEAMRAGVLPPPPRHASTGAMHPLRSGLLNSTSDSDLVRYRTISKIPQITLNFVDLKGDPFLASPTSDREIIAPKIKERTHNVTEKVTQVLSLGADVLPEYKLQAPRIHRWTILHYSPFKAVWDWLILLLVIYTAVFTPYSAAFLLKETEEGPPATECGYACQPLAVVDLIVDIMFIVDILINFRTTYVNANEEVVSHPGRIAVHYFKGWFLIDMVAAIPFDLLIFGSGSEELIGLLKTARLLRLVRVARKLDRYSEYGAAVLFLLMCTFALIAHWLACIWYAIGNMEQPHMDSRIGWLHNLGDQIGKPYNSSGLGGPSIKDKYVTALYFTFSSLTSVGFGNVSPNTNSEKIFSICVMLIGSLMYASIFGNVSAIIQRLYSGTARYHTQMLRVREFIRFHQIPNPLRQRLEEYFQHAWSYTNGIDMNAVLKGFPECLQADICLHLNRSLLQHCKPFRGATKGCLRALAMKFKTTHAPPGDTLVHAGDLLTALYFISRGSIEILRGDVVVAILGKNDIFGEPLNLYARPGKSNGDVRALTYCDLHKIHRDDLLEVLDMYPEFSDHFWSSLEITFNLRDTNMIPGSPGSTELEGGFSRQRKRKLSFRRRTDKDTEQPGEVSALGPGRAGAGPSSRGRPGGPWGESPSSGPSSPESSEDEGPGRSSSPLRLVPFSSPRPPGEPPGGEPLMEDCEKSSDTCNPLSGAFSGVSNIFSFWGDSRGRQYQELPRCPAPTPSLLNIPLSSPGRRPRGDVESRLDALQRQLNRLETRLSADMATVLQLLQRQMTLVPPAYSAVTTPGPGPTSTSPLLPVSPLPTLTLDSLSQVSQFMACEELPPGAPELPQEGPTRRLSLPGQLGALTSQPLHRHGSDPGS

**Q.** For `COCCNC(=O)c1cc(-c2ccccc2)n(CC2CC(c3ccc(OC)cc3)=NO2)n1` (stereo not shown), which “hERG current change (%, negative = inhibition) at 10uM” value is on record?
**A.** -10.7%

**Q.** Which “hERG current change (%, negative = inhibition) at 10uM” value does the source give for `O=C1C2C3C=CC(C4CC34)C2C(=O)N1c1cccc2ccccc12` (stereo not shown) here?
**A.** -0.113%

**Q.** Which “hERG current change (%, negative = inhibition) at 10uM” value does the source give for `Cc1ccc(OCCSc2nc3ccccc3n2CCC(=O)O)cc1` here?
**A.** 9.74%

**Q.** Which “hERG current change (%, negative = inhibition) at 10uM” value does the source give for `COCCNC(=O)CCn1nc(-c2ccc(C)cc2)ccc1=O` here?
**A.** -34.4%

**Q.** How did the “hERG current change (%, negative = inhibition) at 10uM” value turn out when `COc1ccc(S(=O)(=O)N2CCCC2=O)cc1N(C)S(C)(=O)=O` was run?
**A.** 13.8%

**Q.** For `CCOc1cc2[nH]c(=S)n(CCCN3CCOCC3)c(=O)c2cc1OCC`, which “hERG current change (%, negative = inhibition) at 10uM” value is on record?
**A.** -18.5%

**Q.** `O=C(N/N=C/c1ccco1)C1CCCC1` was tested. Which “hERG current change (%, negative = inhibition) at 10uM” value did it give?
**A.** 22.1%

**Q.** Which “hERG current change (%, negative = inhibition) at 10uM” value does the source give for `COc1cc2c(cc1OC)CN(c1nc(CN3CCCCC3)nc3sc4c(c13)CCCC4)CC2` here?
**A.** -81.2%

**Q.** Which “hERG current change (%, negative = inhibition) at 10uM” value does the source give for `COc1ccc(S(=O)(=O)N2CCOCC2)cc1N(C)S(=O)(=O)c1ccc(C)cc1` here?
**A.** 0.666%

**Q.** `O=C(NCc1ccc2c(c1)OCO2)c1ccccc1` was tested. Which “hERG current change (%, negative = inhibition) at 10uM” value did it give?
**A.** -4.18%

**Q.** Which “hERG current change (%, negative = inhibition) at 10uM” value does the source give for `COc1ccccc1OCC(=O)N/N=C1/C=C(C)CC1` here?
**A.** -3.82%

**Q.** How did the “hERG current change (%, negative = inhibition) at 10uM” value turn out when `COc1cccc(OCc2cc(C(=O)N3CCN(c4ccccc4O)CC3)no2)c1` was run?
**A.** 4.71%

**Q.** `COc1ccc(OCC(O)CNc2ccc(Br)cc2)cc1` (stereo not shown) was tested. Which “hERG current change (%, negative = inhibition) at 10uM” value did it give?
**A.** 9.56%

**Q.** With `CCC(C)[C@H]1COCCS(=O)(=O)N1Cc1ccccc1F` (stereo partly shown) as the compound, how does the “hERG current change (%, negative = inhibition) at 10uM” value read?
**A.** -18.5%

**Q.** How did the “hERG current change (%, negative = inhibition) at 10uM” value turn out when `O=C1C=C(c2ccc(Cl)cc2)C(=O)N1Nc1ccccc1` was run?
**A.** 13.1%

**Q.** With `Cn1c(SCc2nnc(-c3ccc(F)cc3)o2)nnc1C1COc2ccccc2O1` (stereo not shown) as the compound, how does the “hERG current change (%, negative = inhibition) at 10uM” value read?
**A.** -60.9%

**Q.** For `CC(=O)c1cccc(NC(=O)COC(=O)c2ccccn2)c1`, which “hERG current change (%, negative = inhibition) at 10uM” value is on record?
**A.** 5.33%

**Q.** With `O=C(NCc1ccco1)C1CC(c2ccc(Cl)cc2)=NO1` (stereo not shown) as the compound, how does the “hERG current change (%, negative = inhibition) at 10uM” value read?
**A.** 1.47%

**Q.** Which “hERG current change (%, negative = inhibition) at 10uM” value does the source give for `CCn1c(=S)ccc2ccc(OC)cc21` here?
**A.** -0.453%

**Q.** With `Cc1ccc(NC(=O)N2CCCC2C(=O)Nc2ccc(-n3cnnn3)c(C)c2)cc1` (stereo not shown) as the compound, how does the “hERG current change (%, negative = inhibition) at 10uM” value read?
**A.** -18.7%

**Q.** With `O=C(CSc1nnc(-c2ccc(Br)cc2)n1CCc1ccccc1)NC1CCS(=O)(=O)C1` (stereo not shown) as the compound, how does the “hERG current change (%, negative = inhibition) at 10uM” value read?
**A.** -86.8%

**Q.** `Cl.OCCNc1nc2ccccc2n1CCN1CCCCC1` was tested. Which “hERG current change (%, negative = inhibition) at 10uM” value did it give?
**A.** -30.4%

**Q.** With `CCC[N+](CC#Cc1ccccc1)(CCC)CC(=O)c1ccc(Cl)cc1` as the compound, how does the “hERG current change (%, negative = inhibition) at 10uM” value read?
**A.** -67.4%

**Q.** With `CC1CCCC(NC(=O)c2cccc(N3CCCC3=O)c2)C1C` (stereo not shown) as the compound, how does the “hERG current change (%, negative = inhibition) at 10uM” value read?
**A.** -13.5%

**Q.** For `O=c1c2c3c(sc2n2cnnc2n1CCc1ccccc1)CCCC3`, which “hERG current change (%, negative = inhibition) at 10uM” value is on record?
**A.** -20.5%

**Q.** For `COc1ccccc1C(=O)C1CCCN(Cc2cccc(OCCO)c2)C1` (stereo not shown), which “hERG current change (%, negative = inhibition) at 10uM” value is on record?
**A.** -19.6%

**Q.** For `CCNC(=S)NCc1ccc(F)cc1`, which “hERG current change (%, negative = inhibition) at 10uM” value is on record?
**A.** 5.03%

**Q.** With `CC(C)(C)c1cnnn1-c1ccc(NC(=O)c2ccc3c(c2)OCO3)cc1` as the compound, how does the “hERG current change (%, negative = inhibition) at 10uM” value read?
**A.** -17.4%

**Q.** How did the “hERG current change (%, negative = inhibition) at 10uM” value turn out when `CN(Cc1cn[nH]c1-c1ccc(-c2ccccc2)cc1)CC1CCOCC1` was run?
**A.** -46.2%

**Q.** `O=C(Nc1c(-c2ccccc2)nc2ncccn12)c1cc2ccccc2oc1=O` was tested. Which “hERG current change (%, negative = inhibition) at 10uM” value did it give?
**A.** -12.2%

**Q.** With `Cc1ccc(C(=O)NC(=S)NNS(=O)(=O)c2ccc(C)cc2)cc1` as the compound, how does the “hERG current change (%, negative = inhibition) at 10uM” value read?
**A.** 3.32%

**Q.** With `CC1(C)CC(=O)c2cc(C(=O)NCc3ccco3)c(=O)n(-c3ccc(Cl)cc3)c2C1` as the compound, how does the “hERG current change (%, negative = inhibition) at 10uM” value read?
**A.** -22.2%

**Q.** `Cc1cc(N2CCCN(C)CC2)nc2cc(Cl)ccc12` was tested. Which “hERG current change (%, negative = inhibition) at 10uM” value did it give?
**A.** -61.7%

**Q.** `CC[C@H](C)C(N)c1cn([C@@H](CC(N)=O)C(=O)N2CCNCC2)nn1` (stereo partly shown) was tested. Which “hERG current change (%, negative = inhibition) at 10uM” value did it give?
**A.** -10.5%

**Q.** How did the “hERG current change (%, negative = inhibition) at 10uM” value turn out when `CC(C)NC(=O)C1CCN(C2CCN(C(=O)c3scc4c3CCCC4)CC2)CC1` was run?
**A.** -1.4%

**Q.** `Cc1cc(NC(=O)CSc2nnc(-c3ccncc3)n2Cc2ccccc2)n(-c2ccccc2)n1` was tested. Which “hERG current change (%, negative = inhibition) at 10uM” value did it give?
**A.** -58.8%

**Q.** For `Cc1c(NS(=O)(=O)c2ccc(Cl)c(C(=O)OCC(=O)NCc3ccco3)c2)c(=O)n(-c2ccccc2)n1C`, which “hERG current change (%, negative = inhibition) at 10uM” value is on record?
**A.** -51.9%

**Q.** How did the “hERG current change (%, negative = inhibition) at 10uM” value turn out when `CCN1CCc2nc(N)oc2CC1.Cl` was run?
**A.** 1.67%

**Q.** With `OCC1(CCOc2ccccc2)CCN(Cc2ccccc2C(F)(F)F)CC1` as the compound, how does the “hERG current change (%, negative = inhibition) at 10uM” value read?
**A.** -34.2%

**Q.** Which “hERG current change (%, negative = inhibition) at 10uM” value does the source give for `Cc1nc2cc(F)ccc2n1C1CCN(C(=O)c2ccc(F)cc2F)CC1` here?
**A.** -56.4%

**Q.** How did the “hERG current change (%, negative = inhibition) at 10uM” value turn out when `COc1cccc(NC(=O)CN(C)CC(=O)Nc2ccc(C)c([N+](=O)[O-])c2)c1` was run?
**A.** -15.8%

**Q.** With `Cc1ccc(-c2nc(C3CCCN(S(=O)(=O)c4ccc(C(F)(F)F)cc4)C3)no2)cc1` (stereo not shown) as the compound, how does the “hERG current change (%, negative = inhibition) at 10uM” value read?
**A.** 15%

**Q.** `CN(C)NC(=S)Nc1ccc(S(=O)(=O)N2CCCCC2)cc1` was tested. Which “hERG current change (%, negative = inhibition) at 10uM” value did it give?
**A.** -5.26%

**Q.** With `COc1ccc(-c2nnc(SCC(N)=O)n2N)cc1` as the compound, how does the “hERG current change (%, negative = inhibition) at 10uM” value read?
**A.** 6.29%

**Q.** `CC(=O)Nc1ccccc1C(=O)OCc1ccccc1F` was tested. Which “hERG current change (%, negative = inhibition) at 10uM” value did it give?
**A.** 3.58%

**Q.** With `COc1cccc(-n2c(CNc3ccc(F)cc3)nnc2SCC(N)=O)c1` as the compound, how does the “hERG current change (%, negative = inhibition) at 10uM” value read?
**A.** -11.8%

**Q.** For `Cc1ccc2nc3c(cc(C#N)c(=N)n3Cc3cccnc3)c(=O)n2c1`, which “hERG current change (%, negative = inhibition) at 10uM” value is on record?
**A.** -60.4%

**Q.** With `CCc1cc(=O)oc2c(C)c(OCC(=O)N3C[C@H]4C[C@@H](C3)c3cccc(=O)n3C4)ccc12` as the compound, how does the “hERG current change (%, negative = inhibition) at 10uM” value read?
**A.** 5.08%

**Q.** Which “hERG current change (%, negative = inhibition) at 10uM” value does the source give for `COc1ccc(NC(=S)N2CCN(Cc3ccccc3)CC2)cc1` here?
**A.** 0.401%

**Q.** Which “hERG current change (%, negative = inhibition) at 10uM” value does the source give for `COc1ccccc1-c1cc2nc(C)c(CCC(=O)NCc3ccc(F)cc3)c(C)n2n1` here?
**A.** -49.7%

**Q.** How did the “hERG current change (%, negative = inhibition) at 10uM” value turn out when `CSc1ccccc1NC(=O)CN(C)C(=O)CCc1c[nH]c2ccccc12` was run?
**A.** 0.0989%

**Q.** With `NS(=O)(=O)c1ccc(CCNC(=O)CSc2nc3ccccc3c(=O)n2CCC(=O)N2CCCCC2)cc1` as the compound, how does the “hERG current change (%, negative = inhibition) at 10uM” value read?
**A.** 19.8%

**Q.** For `Cc1ccc(N2CCN(CC(O)COc3ccc([N+](=O)[O-])cc3)CC2)cc1` (stereo not shown), which “hERG current change (%, negative = inhibition) at 10uM” value is on record?
**A.** -76.4%

**Q.** `CCOc1cc2c(cc1OCC)C(c1ccccc1)N(c1ccccc1)C(=O)C2` (stereo not shown) was tested. Which “hERG current change (%, negative = inhibition) at 10uM” value did it give?
**A.** -6.2%

**Q.** Which “hERG current change (%, negative = inhibition) at 10uM” value does the source give for `CCOC(=O)C1=c2/c(=C/c3ccncc3)c(N)c(C(=O)OC)n2C(=O)C(c2ccncc2)S1` (stereo not shown) here?
**A.** 1.36%

**Q.** With `CC1CCN(S(=O)(=O)c2ccc3c(c2)N(CC(=O)NCCCN(Cc2ccccc2)C(C)C)C(=O)CO3)CC1` as the compound, how does the “hERG current change (%, negative = inhibition) at 10uM” value read?
**A.** -62.5%

**Q.** With `O=C(Nc1ccc(F)c(F)c1)c1cccnc1` as the compound, how does the “hERG current change (%, negative = inhibition) at 10uM” value read?
**A.** 0.898%

**Q.** With `Cc1ccc(C(=O)N2CCN(C(=O)N3CCOCC3)CC2)cc1` as the compound, how does the “hERG current change (%, negative = inhibition) at 10uM” value read?
**A.** -5.64%
